Experimental data: PubChem BioAssay AID1508600 (Functional Genomics Laboratory (NCATS/FGL), 2020)
About 3,700 (7%) of roughly 53,000 sequences were called active.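 The calls were made as follows: active = gene knockdowns whose robust z-score for IL-1 alpha signal is at least 2 or at most -2, so actives lie on both sides; inactive = the rest.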 Only a selection was taken, and actives are over-represented in it overall.

Test: Components of the Cytosolic LPS Sensing Pathway: Gene Identification via Genome-wide siRNA Screen;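 also: robust z of the log signal after scaling to non-targeting control siRNA wells of the plate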
Conditions: RAW264.7 macrophages, IL-1a HTRF, actives lie on both sides, screened at 100 nM (by protocol), cells primed 5 h with Pam3CSK4 first
Procedure, shortened: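 Cells (RAW264.7, 1×10^4 per well) were transfected with siRNA at 100 nM and cultured 48h at 37 degrees C. Pam3CSK4 was added for 5 hours; LipidA transfection followed for 24 hour. IL-1a was then measured by HTRF.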

z-score, active:
CCGGAUGGGAAUCGCUAAATT against Slc22a13b 2.17, GGAGCUGUCCAGGUUUAUUTT against Psmd6 -2.72, GGAUGUAGAUGUUGGUUUUTT against Kcnj14 2.52, AGUCUCCAAAUGCAUUUAATT against Serpinb9g -2.5, GGUUUGUCAAUGAUACUAATT against Adam17 2.49, GACCUUUCUCUUCUUGGCUTT against Olfr434 -2.1, GGACUACCAAUACGAACUGTT against Il23a 2.22, GGCUGUUGAACUUAAUCCCTT against Tomm70a -2.25, GCUACUAAACAGGGUGUGATT against Gpsm3 -2.42, GCCUGUUCUCAAGACUGACTT against Sema4a 2.06, GCCCUGAAGCCUAUAAUCATT against Nhlrc1 2.34, GCCUGUUCGGGAAUCUUACTT against Olfr297 2.42, CCUAUGCAUCAGACCUUUGTT against Nedd9 2.7, CCUGAACUAUAGAUGGAUUTT against Manba 3.37, GGCCCAAGGAAUAAUCAAGTT against Satb2 2.48, GGCCUGAACUUUUUAUUGATT against Olfr533 -2.19, GGAAAUGCCAUAGUCCUAUTT against Mrgprb5 -2.54, GCAAUACCUCAGAAAAAGUTT against Tmem165 -4.14, GGCCCAUAUCUGCUCUCAUTT against Ssc5d -2.04, CGUGGAAGACAUACAACCCTT against Tmem181a 3.03, CCUCUCAGUGGUUGAAAUGTT against Wdr5 -2.46, GGGCAAUUAGUAAAGGCUATT against Eif2s3x 2.02, GCCGUACCGGAUUUUUUUCTT against Smyd3 4, GGAGAAAUUCUAUGGUAUUTT against 5031434C07Rik 2.18

z-score, inactive:
GCCAUGAUGCAUUAUGUAUTT against Haglr -0.331, GGUGUUUUAUACACUCUGUTT against Mgme1 -1.85, GCUGGAAAAGUGCUGUGGGTT against Sult1c1 -0.494, GGAAGAAUUUGACAACCGCTT against Mrps18c 0.583, GCAAGAAGUAAUCAACUUUTT against Cnot9 -0.997, GGAGGUCUACAUUUAUUAATT against Dera 1.31, CCUGGAGAUCCCUCACUUUTT against Olfr1351 1.39, GGCACCAUCUACGACUAUGTT against Gpx5 -0.649, GGAUCGAGUUUGGUGUAGATT against Usp10 -1.39, GGAAAUAUCCAAGAAUCCCTT against Bbs4 -0.0724, GCAGAGCGGGAUUUCAUUCTT against Sh3glb2 -1.23, GAUUCAGCAUUAUUUCUGUTT against Olfr980 0.524, CGGAGUUGAGCCAGAAAAATT against Fbxo31 -0.777, GGCUGAAGGAGCAAUCAAATT against L3mbtl3 1.85, CCUCUACAUCCAGGAAUGATT against Map4k1 -0.546, GGAUGUUGAACAAAAGAAGTT against Abce1 -0.863, GGUUGUUAAGCUGAAGCAATT against Prkacb -0.219, CCUUCUGCGGCUCAGUCUATT against Bach2os -0.199, GGAAGUUACUGUUGAGUAGTT against Olfr114 0.209, GGCACACAAUUUUCACUGATT against Pcdhb9 0.315, GGAUCCUCUUCUAUCUUUATT against Pycr1 -1.27, GGCGGGUAGAUAUCAUGGGTT against Stn1 0.902, GGUGUUUUAAGAUUGAAUGTT against Ccn1 0.782, GGUCAUUGGCACCAACAAGTT against Tgfbi -0.722, GCUUCCUACAAUUAAUUCATT against Thap12 0.614, GCAGUUUCUAAUGAAGGUUTT against Ppp2r5a 0.416, GGAUUUGUAAGACUAAUCUTT against Xdh 0.00453, GGCAUGGAUUGGUGAGAUUTT against 9330175E14Rik -0.576, GCAAAUACUCAAGUUCAGATT against Cpt1b 0.382, CCGAAUACGUGAAGACGCATT against Slc25a1 -0.967, GGGAAUGACAGAAAUAUAATT against Golm1 0.923, GGAGAAGAAGAUUUUUGGCTT against Gpr108 -0.684, GGUGACUGACAGCUGCCAATT against Prima1 0.0318, GGGUUUCCUACAGAGUACCTT against Amer3 -0.845, GGUGUUCAAAAAGUUUAACTT against Zswim1 1.02, GGAAACGAGUUGGAGACAATT against Gtpbp1 -1.03, GGGUAGGUAUCAAAAUAAUTT against 6030452D12Rik 0.172, GGUUUUUCGAGUUUUUUCUTT against Msx1 1.06, GGAGUUGCCCUCAUCUUCATT against Casp6 -1.59, GGAAAUUAAACAGAAACAGTT against Ube2j2 -0.471, GCAUCACUUACAGAUAGACTT against Olfr305 -1.21, GGCAUCUUCGAAAAAUGAUTT against Reck -0.552, CCAUUGUACAGAAAAACACTT against Abhd18 0.41, GGCUAUUAACAUCUCAGUUTT against Rhbdd1 0.0309, GCCUAUCCGACAACUUAGUTT against Slc25a17 0.136, CGUUAGCAUCAGGUCAAGUTT against Zfp251 -0.323, GGAAGACUAGGAGAGACGGTT against Pqlc3 -0.739, GGUUGGUGAUGGCACAAACTT against Cct8 -0.469, CGCGUUUCGUGUUUCAAAATT against Mus81 -0.464, GGGUUGUUUGCUGGUUUGUTT against Tmbim4 0.885, GGAAGCGGGAGAUAGAGGATT against Xpo6 -0.108, GAACAACAACAGACAAGUGTT against Cxcl12 -0.65, GCCCAGUUUGGUUAUGUAUTT against Yipf7 0.115, GGACCGCUACUAUUCAGGATT against Myh10 0.93, GUCUGCAUCACCUUCACCATT against Lhb -0.301, GGCCAAUUCCAGUGAGAUGTT against Lgsn -0.0795, GGAAAAACUACUCAAGGAGTT against Evi5l -0.0731, GGUGAACAGUUGAUUUCAUTT against Smim10l2a 1.48, GCCAUGUAGCACGUAACAGTT against Haus6 -0.368, GCUCCACCGAGAAAUUACUTT against Magt1 1.63, GGUCUUCCAGAACAAUUACTT against Prtn3 0.439, CCCAACACAAUAUUUGCCATT against Nfyc 0.019, GGAAGUGGAAGUUCUGAAGTT against Tsc22d1 -0.886, GCCCAUUUUAGUAAACGAATT against Dspp 1.87, GCCUCUCUGGUGAACUUAGTT against Ccar1 0.0406, GGACAGAAAGGUACCCUUATT against Slc30a5 0.461, GGUUCAAUGCUCCCUUCGATT against Ghrl 0.712, GGCCAAUCCACGAAAGCAUTT against Strip1 -0.958, GCUUCUUCUGUGAACUUCCTT against Olfr854 -0.939, GGUAUAUUGUGCCAGCACATT against Olfr705 0.00345, CCAAGUUUUAGCACCUAAATT against Dcp1a 0.769, GCUGUUACCCUUAUGCAGCTT against Supt7l 0.486, CCCGGACCUUGAAUAAGCATT against Piwil4 -1.06, GAUACAGAAUGUCUCAUCCTT against Olfr1128 0.307, GGACCUGAAACACGCCAAUTT against Cdk18 -0.35, GCGAUACCAGGGACUACAUTT against Zfp692 1.75, GGAUGUCACAUGACAGUUUTT against Tmprss4 0.563, GGAAGAUGUCCAAACCCGCTT against Tspan4 0.671, GGCAUACUUGUACCGCUAUTT against Mmp9 -0.35, GGUGGAAUGAUAGUGUUCATT against Neurl1b 1.67, GCACAUUCAUAGGAGUACCTT against Vmn1r237 0.371, GCUCAGGCAAGACUCAUUGTT against Trim45 -0.57, GCACCAUUCUAGGAGUCAUTT against Lonp2 -0.504, GGCAGAUUGAUAAAAUUCATT against Stag1 -0.223
